Screen size: about 2,100 compounds; about 770 (37%) were called active.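 Rule for the calls: active = by-eye trace score of 1 for enhancers or -1 for inhibitors, so actives lie on both sides (some results past the limit were not filed as active); inactive = score 0, or 3 fluorescent, or 4 baseline rise.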 The list shows a part of the results.
These compounds were tested against G protein-activated inward rectifier potassium channel 2 (Homo sapiens) + G protein-activated inward rectifier potassium channel 1 (Homo sapiens) (UniProt P48051+P48549) (assay: GIRK1/2 thallium flux modulators, retest, confirmation, cell-based, HEK293 rmGlu8/hGIRK1/2, FluoZin-2 (AID 623911)). Settings: HEK293 rmGlu8/hGIRK1/2, thallium flux FluoZin-2; actives lie on both sides; glutamate co-added at its EC20 level.
Sequence of G protein-activated inward rectifier potassium channel 2 (Homo sapiens) + G protein-activated inward rectifier potassium channel 1 (Homo sapiens) (P48051 whole entry, looked up): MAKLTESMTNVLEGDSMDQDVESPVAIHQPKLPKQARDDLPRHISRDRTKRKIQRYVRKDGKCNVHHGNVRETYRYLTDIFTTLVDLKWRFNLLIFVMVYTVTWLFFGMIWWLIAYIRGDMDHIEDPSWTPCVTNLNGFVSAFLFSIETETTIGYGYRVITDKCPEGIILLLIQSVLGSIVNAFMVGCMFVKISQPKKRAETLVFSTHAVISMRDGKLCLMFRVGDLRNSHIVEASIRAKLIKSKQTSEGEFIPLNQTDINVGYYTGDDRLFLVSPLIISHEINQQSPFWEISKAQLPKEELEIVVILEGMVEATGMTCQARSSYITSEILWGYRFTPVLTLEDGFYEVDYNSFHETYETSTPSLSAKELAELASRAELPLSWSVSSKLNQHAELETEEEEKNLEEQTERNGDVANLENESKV
Sequence of G protein-activated inward rectifier potassium channel 2 (Homo sapiens) + G protein-activated inward rectifier potassium channel 1 (Homo sapiens) (P48549 whole entry, looked up): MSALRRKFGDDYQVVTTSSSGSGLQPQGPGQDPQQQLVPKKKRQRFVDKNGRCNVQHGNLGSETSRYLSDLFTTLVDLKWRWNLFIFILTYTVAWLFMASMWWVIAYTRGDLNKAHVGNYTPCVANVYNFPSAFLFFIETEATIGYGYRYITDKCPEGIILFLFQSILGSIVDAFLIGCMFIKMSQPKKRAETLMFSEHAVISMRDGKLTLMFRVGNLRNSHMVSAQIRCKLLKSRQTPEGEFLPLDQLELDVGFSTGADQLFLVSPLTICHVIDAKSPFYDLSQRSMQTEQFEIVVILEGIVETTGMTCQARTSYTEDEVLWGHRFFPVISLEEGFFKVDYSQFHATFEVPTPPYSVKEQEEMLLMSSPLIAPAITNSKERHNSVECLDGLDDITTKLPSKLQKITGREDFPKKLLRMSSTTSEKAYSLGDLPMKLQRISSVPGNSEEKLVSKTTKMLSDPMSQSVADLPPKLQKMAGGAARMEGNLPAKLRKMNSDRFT
In the case of `CCOC(=O)C1=NNC(C(=O)c2ccc(OC)cc2)C1c1ccccc1` (configuration not stated), the manual score is reported as 0 (inactive).
In the case of `Cc1ccc(C)c(OCC(=O)Nc2nc3ccc([N+](=O)[O-])cc3s2)c1C`, the manual score is reported as 0 (inactive).
For `CC1(C)NC(=O)N(CC(O)COc2ccc(-c3ccc(C#N)cc3)cc2)C1=O` (configuration not stated), the manual score was 0 (inactive).
With `Cc1cccc(CSc2cccc3cccnc23)c1` the manual score was 0 (inactive).
With `CN1CC=C2C(C#N)=C(N)C(C#N)(C#N)[C@H](c3cccc(Cl)c3)C2C1` (some centres not stated) the manual score was 3 (inactive).
For `Cc1ccc(-c2cnc(NC(=O)CCC(=O)N3CCCCC3)n2C)cc1`, the manual score was 0 (inactive).
With `Cc1ccccc1Cn1c(=N)n(CC(=O)c2ccco2)c2ccccc21` the manual score was -1 (active).
In the case of `CC1(C)CC(=O)C2=C(C1)OC(/N=C/N1CCOCC1)=C(C#N)C2c1ccccc1` (configuration not stated), the manual score is reported as -1 (active).
`O=P(CCCCCCCCCP(=O)(c1ccccc1)c1ccccc1)(c1ccccc1)c1ccccc1` was tested, and the manual score was -1 (active).
For `Clc1cccc(CSc2nc3ccncc3[nH]2)c1`, the manual score was 1 (active).
In the case of `Cc1onc(-c2ccccc2)c1C(=O)NC(=S)Nc1sc2c(c1C#N)CCCC2`, the manual score is reported as 1 (active).
In the case of `Cc1ccc(N=Nc2ccc(O)c3ncccc23)cc1`, the manual score is reported as 0 (inactive).
For `CCCCn1c(SCC(=O)NCc2ccco2)nc2ccccc2c1=O`, the manual score was 0.5 (inactive).
In the case of `O=C(CSCCO)Nc1ccccc1`, the manual score is reported as 0 (inactive).
`Cc1cc(=S)[nH]c2c(C)cccc12` was tested, and the manual score was 1 (active).
In the case of `CCCn1c(=O)c2ccccc2n2c(SCc3nc4ccccc4s3)nnc12`, the manual score is reported as 0 (inactive).
`CCOc1ccc(NC(=O)Nc2cc(C)ccc2OC)cc1` was tested, and the manual score was 1 (active).
In the case of `O=C(C1CCN(c2ncnc3c2sc2cccc(F)c23)CC1)N1CCOCC1`, the manual score is reported as 0 (inactive).
`O=C(NC(=S)N1CCCCC1)c1cccs1` was tested, and the manual score was 1 (active).
For `CCOC(=O)c1cnn2c1[nH]c(=O)c1ccccc12`, the manual score was 1 (active).
`Cc1ccc(S(=O)(=O)CC(=O)Nc2ccc(S(=O)(=O)Nc3onc(C)c3C)cc2)cc1` was tested, and the manual score was -0.5 (inactive).
In the case of `CC1=NN(C(N)=S)C(=O)C1N=Nc1ccccc1C` (configuration not stated), the manual score is reported as 1 (active).
`CCOC(=O)CSc1nc(C)c2cc(OC)ccc2n1` was tested, and the manual score was 0 (inactive).
`COC(=O)c1[nH]c2ccc(C)cc2c1NC(=O)CCN1CCN(Cc2ccc3c(c2)OCO3)CC1` was tested, and the manual score was -1 (active).
With `CCc1ccc(NC(=S)NNC(=O)c2ccccc2OC(F)F)cc1` the manual score was 1 (active).
`Cc1ccc(C2CC2c2n[nH]c(=S)n2-c2ccc(C)cc2)cc1` (configuration not stated) was tested, and the manual score was 0 (inactive).
For `Cc1ccc(Nc2cc(C)nn2-c2nc(C)cc(=O)[nH]2)cc1`, the manual score was 1 (active).
In the case of `Cc1ncoc1C(=O)Nc1ccc(Oc2ccccc2)cc1`, the manual score is reported as 0.5 (inactive).
For `C/C(=N/NC(=O)c1cc(Cl)ccc1O)C12CC3CC(CC(C3)C1)C2`, the manual score was 0 (inactive).
With `Cc1ccccc1Cn1c(-c2cncs2)nc2ccccc21` the manual score was 0 (inactive).
With `Cc1ccc(-c2c(C)sc(NC(=O)C3C4CCC(O4)C3C(=O)O)c2C(=O)OC(C)C)cc1` (configuration not stated) the manual score was 0 (inactive).
For `CCOc1cc(C(=O)NCc2ccncc2)cc(OCC)c1OCC`, the manual score was 0 (inactive).
In the case of `Cc1c(C(=O)O)[nH]c2c1C(=O)CC(c1ccc(Cl)cc1)C2` (configuration not stated), the manual score is reported as 0 (inactive).
In the case of `Cc1ccc(-c2n[nH]c(=S)n2/N=C/c2cccs2)cc1`, the manual score is reported as 0.5 (inactive).
`N#C/C(=C/C=C/c1ccccc1)C(=O)Nc1ccccc1` was tested, and the manual score was 0 (inactive).
For `CCn1c(-c2cc3c(C(F)(F)F)nn(C)c3s2)n[nH]c1=S`, the manual score was 0 (inactive).
For `COC(=O)c1sccc1NC(=O)CSc1ccccc1NS(=O)(=O)c1ccc(Cl)cc1`, the manual score was 0 (inactive).
For `O=C1NC(=S)SC1=C1CCCCCC1`, the manual score was 1 (active).
`CCN(CC)c1ccc2cc(C(=O)NNC(=O)c3ccc(S(=O)(=O)N4CCCCC4)cc3)c(=O)oc2c1` was tested, and the manual score was 0 (inactive).
In the case of `CCNS(=O)(=O)c1cc(S(C)(=O)=O)ccc1Cl`, the manual score is reported as 0 (inactive).
For `Fc1cc(F)c2nc(Nc3nc4c(F)cccc4s3)sc2c1`, the manual score was 0.5 (inactive).
With `COc1ccc(/C=N/n2c(SC)nnc2-c2ccccc2)c(OC)c1OC` the manual score was -1 (active).
In the case of `COc1ccc(/C=C2\C(=O)NC(=S)N2C(=O)c2ccc(F)cc2)cc1`, the manual score is reported as 0 (inactive).
`Cc1ccc(NC(=S)c2nc3ccccc3[nH]2)c(C)c1` was tested, and the manual score was 1 (active).
In the case of `CC(Oc1ccc(Cl)cc1)C(=O)N/N=C/c1ccsc1` (configuration not stated), the manual score is reported as 1 (active).
For `N#Cc1c(N)nc(SCc2ccccc2)c(C#N)c1-c1ccco1`, the manual score was 0 (inactive).
For `CN1C2C=C3C(C#N)=C(N)C(C#N)(C#N)[C@@H](c4ccsc4)[C@@H]3C1CC2` (some centres not stated), the manual score was -0.5 (inactive).
With `N#CC1=C(N)SC(N)=C(C#N)C1c1c(Cl)cccc1Cl` the manual score was -1 (active).
`CSc1ccccc1NC(=O)Nc1ccc(Cl)cc1` was tested, and the manual score was 1 (active).
For `CC1CCCCC1NC(=S)Nc1ccc(SC(F)F)cc1` (configuration not stated), the manual score was 1 (active).
With `CC(C)n1cc(NC(=O)c2cc(-c3ccccc3)on2)cn1` the manual score was 1 (active).
`CCOC(=O)C1=C(C)NC(=O)NC1c1ccc(Br)o1` (configuration not stated) was tested, and the manual score was 0 (inactive).
`CCOC(=O)CSC1=C(C#N)C(=O)NC(c2ccc(OC)c(OC)c2)S1` (configuration not stated) was tested, and the manual score was 0 (inactive).
With `CCOc1ccc(NC(=O)NC23CC4CC(CC(C4)C2)C3)cc1` the manual score was 1 (active).
For `Clc1ccc(Cl)c(OCc2cc(-c3ccccc3Cl)on2)c1`, the manual score was 0 (inactive).
In the case of `CC1=C(C)C(c2ccccc2)NC(=S)N1` (configuration not stated), the manual score is reported as 0 (inactive).
In the case of `CCCCN(C)S(=O)(=O)c1ccc(C(=O)Nc2nnc(-c3cccs3)o2)cc1`, the manual score is reported as 1 (active).
With `COc1ccc(-n2cc(-c3ccccc3)[nH]c2=S)cc1` the manual score was 0 (inactive).
In the case of `COc1ccc(C2=Nn3c(nnc3C3CCCCC3)SC2)cc1OC`, the manual score is reported as 0 (inactive).
`Cc1ccccc1N=Nc1c(C)[nH]n(C(N)=S)c1=O` was tested, and the manual score was 1 (active).
For `O=C1CC(C(=O)Nc2ccc(Br)cc2)C2(CCCC2)O1` (configuration not stated), the manual score was 1 (active).
`Cc1conc1NC(c1cccs1)c1ccc2cccnc2c1O` (configuration not stated) was tested, and the manual score was 0 (inactive).
`CCc1nnc(NC(=O)CSc2nnc(C3CCCCC3)n2-c2cccc(Cl)c2)s1` was tested, and the manual score was 0 (inactive).
With `CCc1nnc(NC(=O)CSc2nnc(-c3c[nH]c4ccccc34)n2CC)s1` the manual score was 0 (inactive).
For `Cc1csc(SCC(=O)Nc2nc3ccccc3s2)n1`, the manual score was 0 (inactive).
With `CC(/C=N/n1c(-c2ccc(Cl)cc2)n[nH]c1=S)=C\c1ccco1` the manual score was 0 (inactive).
In the case of `CC(=O)c1cccc(NC(=O)C2CCCN2S(=O)(=O)c2cccc3cccnc23)c1` (configuration not stated), the manual score is reported as 0 (inactive).
In the case of `CC1(C)CC(=O)c2c(noc2-c2ccccc2)C1`, the manual score is reported as 0 (inactive).
In the case of `CCCN(CCC)CCNC(=O)C(NS(=O)(=O)c1ccc2c(c1)CCC(=O)N2)c1ccccc1` (configuration not stated), the manual score is reported as 0 (inactive).
With `COc1cc(NC(=O)CSc2nccc(C)n2)c(C)cc1[N+](=O)[O-]` the manual score was 0 (inactive).
For `COC(=O)Nc1nnc(Cc2ccc(Cl)cc2)s1`, the manual score was 0 (inactive).
`O=C(NC(=S)Nc1ccc(Oc2ccc(Cl)cc2)cc1)c1ccccc1` was tested, and the manual score was 0 (inactive).
With `CCCN(CCC)CC(O)Cn1cc(/C=C/C(=O)c2cccs2)c2ccccc21` (configuration not stated) the manual score was 3 (inactive).
For `CCOc1ccc(N2C(=O)CC(SC(=NC)Nc3ccc(F)cc3)C2=O)cc1` (configuration not stated), the manual score was 0 (inactive).
`CCc1ccc2c(c1)C1(NN=C(c3ccc(C)cc3)S1)C(=O)N2` (configuration not stated) was tested, and the manual score was 0 (inactive).
`C/C(=N\NC(=O)c1ccccc1O)c1ccc(Br)s1` was tested, and the manual score was 0.5 (inactive).
In the case of `CCn1c(SCc2nc(-c3ccccc3)no2)nc2ccccc21`, the manual score is reported as 0 (inactive).
For `Cc1cc(C)c(NC(=O)c2ccc(S(=O)(=O)N(C)C)cc2)c(C)n1`, the manual score was 0 (inactive).
`Cc1cccc(C(=O)N2CCC(Cc3ccccc3)CC2)c1[N+](=O)[O-]` was tested, and the manual score was -1 (active).
`Cc1ccc(N2C(=S)N=C(Nc3ccccc3C)C23CCOC(C)(C)C3)cc1` (configuration not stated) was tested, and the manual score was 1 (active).
In the case of `O=C(CSc1nnc(-c2cccnc2)o1)OC1CCCCC1`, the manual score is reported as 0 (inactive).
For `CCN(CC)CCN(CC)Cc1ccccc1Br`, the manual score was -1 (active).
With `CCCCn1c(SCC(=O)/C(C#N)=C(\C)N)nc2ccccc2c1=O` the manual score was 0.5 (inactive).
With `CCOC(=O)C1=C(C)NC2=C(C(=O)C(C(=O)OCC)C(c3ccccc3OC)C2)C1c1ccccn1` (configuration not stated) the manual score was 0 (inactive).
`COc1ccc(-c2nnc(NC(=O)c3ccc(S(=O)(=O)N4CCc5ccccc5C4)cc3)o2)cc1` was tested, and the manual score was 0 (inactive).
For `COc1cc(OC)cc(C(=O)Nc2nc(-c3ccccc3)c(-c3ccccc3)o2)c1`, the manual score was 0 (inactive).
In the case of `CCOC(=O)c1c(C)c(C(=O)N2CCc3ccccc3C2)c(C)n1CC`, the manual score is reported as -1 (active).
In the case of `S=C(NCc1cccs1)Nc1cccc(Cl)c1`, the manual score is reported as 1 (active).
With `O=C(CNC(=S)NC(=O)c1cccs1)c1ccccc1` the manual score was 1 (active).
In the case of `COc1ccc2nc3oc(C(=O)Nc4ccc(OC)c(OC)c4)cc3cc2c1`, the manual score is reported as 0 (inactive).
`CN(C=O)CP(=O)(O)CCN1CCCC1=O` was tested, and the manual score was 0 (inactive).
With `Cc1ccccc1NC(=S)NC(=O)c1cncc(Br)c1` the manual score was 1 (active).
With `O=C(Nc1cccc(Cl)c1)Nc1nccs1` the manual score was 1 (active).
In the case of `CCN(CC)CCN1C(=O)c2oc3ccccc3c(=O)c2C1c1ccccc1` (configuration not stated), the manual score is reported as 0 (inactive).
For `Cc1cc(C)c2oc(-c3ccc(C)c(NC(=S)NC(=O)c4cccs4)c3)nc2c1`, the manual score was 0 (inactive).
With `CCCCn1nc(C(=O)N2CCc3ccccc32)c2ccccc2c1=O` the manual score was -1 (active).
In the case of `Cc1ccc(/C=N/n2c(COc3ccccc3)n[nH]c2=S)s1`, the manual score is reported as 0 (inactive).
With `O=S(=O)(Nc1cc(Cl)ccc1N1CCCCC1)c1cccs1` the manual score was -1 (active).
`COc1ccc(Cl)cc1C(=O)CSc1nnnn1C1CCCC1` was tested, and the manual score was 0 (inactive).
For `CN(C)S(=O)(=O)c1cccc(NC(=S)Nc2cc(Cl)cc(Cl)c2)c1`, the manual score was 1 (active).
For `O=C(NC(=S)Nc1ccccc1N1CCCC1)c1ccccc1[N+](=O)[O-]`, the manual score was 0 (inactive).
With `Cc1cccc(OCC(=O)Nc2ccccc2N2CCN(C(=O)C(C)C)CC2)c1C` the manual score was -1 (active).
For `Cc1ccc(NC(=S)N/N=C/c2c(Cl)cccc2Cl)c(C)c1`, the manual score was 0 (inactive).
`CC1CCCN(C(C(=O)Nc2ccc3c(c2)OCO3)c2ccccc2)C1` (configuration not stated) was tested, and the manual score was -1 (active).
With `Fc1cccc2sc(Nc3nnc(-c4ccccc4)o3)nc12` the manual score was 1 (active).
`O=C(NC(=S)N1CCN(c2ccc(Cl)cc2[N+](=O)[O-])CC1)c1ccco1` was tested, and the manual score was 1 (active).
`O=c1c2c(nc3c(-c4ccccc4)c[nH]n13)CCCC2` was tested, and the manual score was 0 (inactive).
